Screening results as filed in PubChem.
The sample as a whole holds a higher share of hits than the screen did.
PD-1 reversal – reversal of PD-1 mediated T-cell inhibition; primary human CD4 T cells, PD-L1 beads, CellTiter-Glo 96 h; activation, % (concentration not given with the values); 29,000 tested, under 10 active; AID 2316; call rule not given here;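 also: 0% = median vehicle wells and 100% = positive control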
NOMO-1 viab – STK33 inhibitor candidate reducing NOMO-1 cell viability | NOMO-1 AML viability, CellTiter-Glo luminescence, 72 h | inhibition, % (no concentration beside the values) | 37,000 tested, 7.5% active; in the data active = inhibition above about 80%
STK33 kin inh – inhibitors of human STK33 kinase. ADP-Glo luminescence, MBP substrate. inhibition, % at 12.5 µM. 27,000 tested, 0.44% active. AID 2322; in the data active = inhibition above about 20%
Target sequence (Q9BYT3 whole entry, looked up): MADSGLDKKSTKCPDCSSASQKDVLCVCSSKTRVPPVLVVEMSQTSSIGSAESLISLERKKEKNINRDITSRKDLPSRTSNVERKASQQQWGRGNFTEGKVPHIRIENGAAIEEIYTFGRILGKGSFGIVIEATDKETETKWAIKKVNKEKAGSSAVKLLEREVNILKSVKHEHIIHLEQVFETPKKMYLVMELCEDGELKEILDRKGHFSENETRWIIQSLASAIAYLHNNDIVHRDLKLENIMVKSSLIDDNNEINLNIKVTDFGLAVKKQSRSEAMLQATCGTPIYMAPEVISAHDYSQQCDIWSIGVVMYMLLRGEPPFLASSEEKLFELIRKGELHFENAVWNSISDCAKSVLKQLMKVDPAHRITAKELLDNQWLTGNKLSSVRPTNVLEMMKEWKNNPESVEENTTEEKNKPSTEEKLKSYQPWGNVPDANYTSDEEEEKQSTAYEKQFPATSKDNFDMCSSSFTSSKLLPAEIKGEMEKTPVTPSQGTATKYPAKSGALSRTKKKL
* = called active by the depositor; x = no result given.

SMILES | PD-1 reversal | NOMO-1 viab | STK33 kin inh
COC(=O)C12CC3CC(C(C)O)C1N(CCc1c2[nH]c2ccc(OC)cc12)C3 (centres undefined) | 1 | 30 | 3
C=C(C)[C@@H]1[C@H]2OC(=O)[C@@H]1[C@]1(O)C[C@H]3O[C@]34C(=O)O[C@H]2[C@]14C | x | 20 | -4
CCC(C)[C@H]1C(=O)O[C@H](C(C)C)C(=O)N(C)[C@@H](C(C)CC)C(=O)O[C@H](C(C)C)C(=O)N(C)[C@@H](C(C)CC)C(=O)O[C@H](C(C)C)C(=O)N1C (some centres undefined) | -14 | 119* | -3
COc1cc2c(cc1OC)C13CCN(C)CC4=CCOC5CC(=O)N2C1C5C4CC3=O (centres undefined) | 0 | 23 | 1
CCOC(=O)c1c(C)n(C(C)C)c2ccc(OC(=O)c3ccccc3)cc12 | -2 | 5 | x
CCCC(C)n1[nH]c(=O)c2c1NC(=O)CSC2c1cccc([N+](=O)[O-])c1 (centres undefined) | 3 | 15 | -1
C[C@@H]1CCC/C=C/[C@H]2C[C@@H](O)C[C@@H]2[C@@H](O)/C=C\C(=O)O1 | -6 | 108* | 3
Cc1cc(C)cc(C(=O)OC2CC3CCC(C2)N3C)c1 (centres undefined) | 4 | 36 | -2
COC(=O)c1c(C)n(CCCOC(C)C)c2c1cc(O)c1ccccc12 | -2 | 4 | -1
CC1C/C=C/C2C3OC3(C)C(C)C3C(Cc4ccccc4)NC(=O)C23OC(=O)O/C=C/C(C)(O)C1=O (centres undefined) | -26 | 93* | 1
CC(CCc1ccc(O)cc1)O[C@@H]1O[C@H](CO[C@H]2OC[C@](O)(CO)[C@H]2O)[C@@H](O)[C@H](O)[C@H]1O (some centres undefined) | 1 | -1 | 0
CC1=CC(=O)C2=C(C)C[C@H](O)[C@@H]3[C@H](OC(=O)[C@H]3C)[C@H]12 | x | -13 | 1
Cc1cc(Br)c(NC(=O)C2C(C)(C)C2(C)C)c(Br)c1 | -5 | 89* | -1
C[C@@]12C[C@@H](c3ccoc3)OC(=O)C1CC[C@]1(C)[C@H]2[C@H]2C=C[C@]1(O)C(=O)O2 (some centres undefined) | 2 | 3 | 0
CC(=O)c1c(C)n(Cc2ccccc2)c2c(Cl)c(Cl)c(Cl)c(OCC(=O)O)c12 | x | x | -1
CC1(C)C(C(=O)Nc2ccccc2C#N)C1(C)C | 0 | 18 | x
COc1ccc2c(c[n+](C)c3c4cc5c(cc4ccc23)OCO5)c1OC | -59 | 142* | 4
CCCC(=O)O[C@@H]1[C@@H](C)[C@@]2(O)[C@@H](C=C(CO)C[C@]3(O)C(=O)C(C)=C[C@@H]23)[C@@H]2C(C)(C)[C@]12OC(=O)CCC | 10 | 59 | -3
c1cncc(C2N=C(c3cnccn3)NN2)c1 (centres undefined) | 5 | -4 | 1
CC(C(=O)Nc1ccc(Cl)cc1C(=O)c1ccccc1)N1C(=O)C2C3C=CC(C3)C2C1=O (centres undefined) | -4 | 36 | 1
CC(=O)O[C@H]1CC[C@]2(C=O)[C@H]3CC[C@]4(C)[C@@H](C5=CC(=O)OC5)CC[C@]4(O)[C@@H]3CC[C@]2(O)C1 | -23 | 124* | -4
O=c1[nH]c2ccccc2n1C1CCN(CCCC(c2ccc(F)cc2)c2ccc(F)cc2)CC1 | x | 116* | -6
COC1=CC(=O)O[C@@H](CCc2ccc3c(c2)OCO3)C1 | 1 | 13 | -1
CCC1CN2CCC3(C(=O)Nc4cccc(O)c43)C2CC1/C(=C/OC)C(=O)OC (centres undefined) | 0 | 6 | -3
O=c1c2ccccc2[se]n1-c1ccccc1 | -58 | 141* | 6
SMILES | PD-1 reversal | NOMO-1 viab | STK33 kin inh
C[C@]12CC[C@H](O)C[C@H]1CC[C@@H]1[C@@H]2C[C@@H](O)[C@]2(C)[C@@H](C3=CC(=O)OC3)CC[C@]12O | -18 | 98* | -1
COC[C@H]1OC(=O)c2coc3c2[C@@]1(C)C1=C(C3=O)[C@@H]2CCC(=O)[C@@]2(C)C[C@H]1OC(C)=O | -22 | 90* | 9
Cc1cc(C(F)F)n2nc(C(=O)Nc3ccc(Cl)cc3C(=O)c3ccccc3)nc2n1 | 5 | -21 | 1
COc1ccc2c(c1OC)CN1CCc3cc4c(cc3C1C2)OCO4 (centres undefined) | x | 15 | -1
COC(=O)C1CC(=O)C[C@H]2[C@]3(C)C[C@@H](c4ccoc4)OC(=O)[C@H]3CC[C@@]12C (some centres undefined) | 3 | 1 | -5
CC1(C)C(=O)C=C[C@@]2(C)C1C[C@@H](O)[C@]1(C)C2CC[C@@]2(C)[C@H](c3ccoc3)OC(=O)[C@H]3O[C@]321 (some centres undefined) | x | 24 | 3
Cc1ccc(-n2c(CNCc3cccnc3)nc3ccccc3c2=O)cc1 | 2 | 14 | 7
c1ccc2c(CNCCc3c[nH]c4ccccc34)cccc2c1 | -5 | 106* | x
